Sampled rows, rich in hits. Any-hit rate of the full collection: about 19%.
TDP1 cell CPT: DT40-hTDP1 cell growth loss with CPT; Potency, µM (top dose mostly 46.2 µM), usual class: inhibitors; 12% of 420,000 active; chicken DT40 Tdp1-/-;hTDP1 cells + 20 nM CPT, ATP luminescence, 48 h; note: nearly all actives have a fitted effect of over 55% in size
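Chicken DT40 Tdp1-/- cells complemented with human TDP1, 400 cells/well, exposed to compounds plus 20 nM camptothecin for at least 48 h at 37 C; viability read as ATP content by CellTiter-Glo luminescence.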
DT40 TDP1 no CPT: qHTS for Inhibitors of human tyrosyl-DNA phosphodiesterase 1 (TDP1): qHTS in cells in absence of CPT; Potency, µM (highest dose often 46.2 µM), hits mostly inhibitors; 15% of 420,000 active; AID 686978, 2013; DT40 Tdp1-/- hTDP1 cells, no CPT, ATP luminescence, 48 h; note: nearly all actives have a fitted effect of over 55% in size
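Stably hTDP1-transfected Tdp1-null chicken DT40 cells were treated with library compounds minus camptothecin and grown for at least 48 hr at 37 °C, after which cellular ATP was quantified by luminescence.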
IL-1B inflam inh: blocks inflammasome-driven IL-1 beta release; THP-1 LPS/ATP IL-1B secretion, AlphaLISA, 16 h; stronger effect = lower value; activity change, % at 57.5 µM; 4.7% of 360,000 active; in the data active = activity change below about -50%; inconclusive = mostly about -30% to -49%
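Secreted IL-1B measured by AlphaLISA bead assay after 16 h compound exposure of THP-1 cells; compounds (final up to 57.5 uM) added 1 h before LPS (250 ng/mL) and ATP (1.25 mM) stimulation; lower signal means less secretion.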
ELG1 repair inh: blocks ELG1-dependent DNA repair in HEK293T cells; HEK293T ELG1-luciferase reporter, luminescence, 16 h; DNA damage induced by 5-fluorouridine; Potency, µM (highest dose often 46.1 µM), actives largely listed as inhibitors; 2.3% of 330,000 active; note: nearly all actives have a fitted effect of over 55% in size
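Step one: seed 2,000 cells per well. Step two: pin-transfer compound or DMSO alongside 5-fluorouridine. Step three: incubate 16 hr, 37 °C, 5% CO2. Step four: add ONE-Glo, wait 30 min, read luminescence.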
HT1080 IDH1KD tx: kills HT-1080 cells with IDH1 knockdown; HT-1080 IDH1 knockdown viability, ATP luminescence, 48 h; Potency, µM (titrated, usually from 46.1 µM), usual class: cytotoxic; 2% of 360,000 active; AID 686971
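In this qHTS, HT-1080 cells depleted of IDH1 are exposed for 48 h at 37 °C to compound titrations. Toxicity is scored from CellTiter-Glo luminescence, with DMSO as full viability and medium alone as none.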
HT1080NT lethal: kills 2HG-producing HT-1080-NT fibrosarcoma cells; Potency, µM (doses to about 46.1 µM), hits mostly cytotoxic; AID 686970; HT-1080-NT fibrosarcoma viability, CellTiter-Glo ATP luminescence, 48 h; 1.6% of 360,000 active;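 note: NT is the 2HG producing partner of a matched IDH1 knockdown line; nearly all actives have a fitted effect of over 55% in size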
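Read-out is CellTiter-Glo luminescence after 10 minutes at room temperature, following 48 hours' compound treatment of HT-1080-NT cells (750 cells/well, RPMI, 5% FBS, 37 degrees C).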
A number is an active result; . = inactive; ? = inconclusive; / = not tested or not shown; [ ] = another dose, or the depositor's remark. Unless noted, calls come from the whole dose curve; as a rule, active = well fitted curve in the direction sought with a large enough effect; inconclusive = small, poorly fitted or top-dose-only effect, or another doubt; inactive = no such curve, though single readings can be large; an effect the other way counts as inactive or inconclusive.

SMILES	TDP1 cell CPT	DT40 TDP1 no CPT	IL-1B inflam inh	ELG1 repair inh	HT1080 IDH1KD tx	HT1080NT lethal
NCCC(=O)N[C@@H](Cc1cnc[nH]1)C(=O)O	.	.	/	/	/	/
COc1ccc(CCN2C(=O)c3ccccc3C2c2nnnn2-c2ccc3c(c2)OCCO3)cc1OC (stereo not drawn)	.	?	.	/	.	.
COc1cc(CNCCCN2CCOCC2)c(Br)cc1OCC(=O)Nc1ccccc1C	?	?	-55	?	.	.
O=C(NCc1ccc2c(c1)OCO2)c1ccccc1Cl	.	.	-68	/	.	.
O=C1CNC(=S)N1CCc1ccc(Cl)cc1	.	16µM	.	.	.	.
COC(=O)N1C(=O)[C@](c2ccccc2)(C2CCCCC2)N1C(=O)OC	?	.	-75	.	.	.
CC1CN(CCC(=O)NCc2ccc3ncccc3c2)Cc2cc(Cl)ccc2O1 (stereo not drawn)	.[9.04 µM]	?	/	/	/	/
CN(C1CCCCC1)S(=O)(=O)c1ccc(C(=O)Nc2sc3c(c2C(N)=O)CC(C)(C)NC3(C)C)cc1	?	?	.	.	.	?
Cc1ccccc1CC(=O)c1ccc(O)c(C)c1O	.	?	-55	.	?	?
O=C(Nc1nc(-c2ccc(F)cc2)cs1)C1CCCO1 (stereo not drawn)	?	?	-56	?	.	.
CC(=O)n1cc(C(C[N+](=O)[O-])SCCN)c2ccccc21 (stereo not drawn)	5.17µM	5.17µM	-97.4	?	?	?
CCOc1cc(/C=C(/C#N)C(=O)Nc2ccc(O)cc2)cc(Br)c1O	0.651µM	0.92µM	.	.	2.31µM	1.84µM
CCCS(=O)(=O)NC(=O)C1(C)CCCN(C(=O)c2cc(F)cc(F)c2)C1 (stereo not drawn)	.	.	.	/	.	.
COc1ccccc1/C=C/C(=O)NC(=S)Nc1ccc(S(=O)(=O)N(C)c2ccccc2)cc1	?	23µM	.	.	.	.
CN(C)C(=O)c1ccc(-c2ccc3ncnc(NCCN4CCOCC4)c3c2)cc1	.	.	/	/	/	/
COc1ccccc1/C=N/NC(=O)c1nnn(-c2nonc2N)c1-c1cccs1	23µM	.	.	.	.	.
Cc1nc(SCC(=O)Nc2ccc3c(c2)OCCO3)c2oc3ccccc3c2n1	.	?	.	.	.	.
COc1ccc(C(=O)N2CCCC(Nc3ccc(C(C)C)cc3)C2)c(OC)n1 (stereo not drawn)	?	23µM	.	.	.	.
COC(=O)C1=CN(c2ccc(Oc3ccccc3)cc2)C(N)=C(C#N)C1c1ccccc1 (stereo not drawn)	?	15µM	.	/	.	.
COc1ccc(-c2cc(C(=O)Nc3ccc(C)cc3)no2)cc1	?	.	.	/	.	.
COc1cccc(C(C)(O)c2nc(-c3ccc4c(c3)OCO4)cs2)c1 (stereo not drawn)	15µM	21µM	.	/	.	.
COc1ccc(CN2C(=O)c3cccc4cccc(c34)C2c2nc3ccccc3[nH]2)cc1 (stereo not drawn)	?	?	.	/	.	.
COc1ccc(C(=O)C(=NNc2ccccc2)c2ccc(OC)cc2)cc1	?	?	-55	/	.	.
CC1(C)CC(=O)C2=C(C1)Nc1ccccc1NC2	.	.	.	.	.	.
Cc1ccc(S(=O)(=O)N2CCN(C(=O)c3ccco3)CC2)c(C)c1	.	.	.	?	.	.
SMILES	TDP1 cell CPT	DT40 TDP1 no CPT	IL-1B inflam inh	ELG1 repair inh	HT1080 IDH1KD tx	HT1080NT lethal
COc1ccccc1-c1ccc(SCc2ccc(F)cc2)nn1	.	.	?	.	.	.
Cc1cc2ccc(Cl)nc2nc1C	.	.	/	/	/	/
CCOC(=O)c1cc2c(=O)n3ccccc3nc2n(Cc2ccco2)c1=NC(=O)c1cccc(OC)c1	?	?	-55	?	.	.
C1=C(CCNc2nnnn2-c2ccccc2)CCCC1	18.4µM	?	.	?	.	.
CCOC(=O)c1c(NC(=O)CN2CCOCC2)sc(C(=O)NC)c1C	.	.	.	.	.	.
COc1ccc(NC(=O)Nc2nnc(-c3ccco3)s2)cc1	.	.	.	?	.	.
COC(=O)c1c(N)n(CCCN2CCOCC2)c2nc3ccccc3nc12	.	.	.	.	.	.
COc1ccc(N2CCN(C(=O)c3cn(C4CCCCC4)c(=O)c4c3c3ccccc3n4C)CC2)cc1	23µM	21µM	/	/	/	/
COc1ccc2c(c1)c1c(c(=O)n(-c3ccccc3C)c(=O)n1Cc1ccccc1C)n2C	.	.	/	/	/	/
Cc1noc(C)c1C(=O)OCC(=O)c1c(N)n(CC(C)C)c(=O)n(C)c1=O	18µM	?	.	?	.	.
O=C1CCCc2oc3ccc(NS(=O)(=O)c4cccc5cccnc45)cc3c21	?	23µM	.	?	.	.
O=C(Nc1cccc(C(F)(F)F)c1)C(Sc1ncnc2ccccc12)c1ccccc1 (stereo not drawn)	?	21µM	-108	.	.	.
CC(=O)c1cc(-c2ccccc2)n(CCC(=O)Nc2ccc(C)cc2C)c1C	?	.	/	/	/	/
Cc1sc2nc3c4ccccc4c(NCc4ccco4)nn3c(=O)c2c1C	?	?	.	?	.	.
CN(C(=O)CSc1nnc(-c2ccc(F)cc2)n1C)C1CCS(=O)(=O)C1 (stereo not drawn)	.	.	.	.	.	.
O=c1oc2ccccc2cc1-c1csc(Nc2nc3c(F)cccc3s2)n1	14.6µM	16.4µM	.	?	?	.
N/C(=N\OC(=O)CSc1ccccc1)c1ccc([N+](=O)[O-])cc1	?	.	.	?	.	.
O=Cc1ccnc(-c2ccc(OC(=O)c3ccco3)cc2)n1	5.2µM	5.8µM	-86	.	.	.
Cc1sc(NC(=O)c2ccco2)c(C(c2ccccc2)N2CCC(C)CC2)c1C (stereo not drawn)	10µM	6.5µM	.	?	?	?
CCC(=O)Nc1cc(-c2cn3cccnc3n2)ccc1OC	.	.	/	/	/	/
CCOC(=O)[C@@H]1[C@H]2COc3ccccc3[C@@H]2N2C(=O)N(c3cccc(Cl)c3)C(=O)[C@]12C	?	.	.	?	.	.
O=C(NC(=S)Nc1ccc(CN2CCOCC2)cc1)c1ccc([N+](=O)[O-])cc1	?	.	.	?	.	.
CC1CC(N(C(=O)c2ccc(Cl)cc2)c2ccccc2)c2ccccc2N1C(=O)c1ccco1 (stereo not drawn)	12µM	5.8µM	?	?	?	?
CCOC(=O)C1(C)C(C(=O)OC)=C(c2ccc(OC)cc2)c2ccccc2N1C(=O)OC (stereo not drawn)	21µM	13µM	.	?	.	.
O=C(NCc1ccncc1)[C@@H]1CCCN1C(=O)[C@H]1CCCN1	.	.	.	/	.	.
COc1cccc2c1Oc1ncccc1N(C(=O)CCC(=O)NC(C)C)C2	.	.	/	/	/	/
COc1ccc(N/N=C(\C=N\O)C(=O)c2ccc(OC)cc2)cc1	2.6µM	2.9µM	.	?	?	?
S=C(NCCc1ccccc1)Nc1ccc(Nc2ccccc2)cc1	16.4µM	?	?	?	?	?

Screening results: PubChem, National Center for Advancing Translational Sciences (NCATS)
